Source: PubChem BioAssay (NCI)
Compounds without any hit were thinned out: in the full panel of roughly 79,000, 15% have a hit. Activity calls are given as the source filed them. Cut-off read from the data, not from the text of the source: active = growth inhibition above about 70%; inactive = the rest.

Assays:
[1] = NCI Yeast Anticancer Drug Screen. Data for the rad52 strain (AID 147);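 note: 0% = growth of vehicle-treated control cultures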; conditions: S. cerevisiae rad52 mutant growth inhibition, stronger effect = higher value
Procedure, shortened: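 Vehicle-treated cultures served as the reference for growth inhibition of compound-exposed yeast bearing a DNA repair mutation.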

[2] = NCI Yeast Anticancer Drug Screen. Data for the wt1 strain (AID 149);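 note: 0% = growth of vehicle-treated wt1 cultures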; conditions: S. cerevisiae wt1 strain (SPY 50644) growth inhibition, stronger effect = higher value
Procedure, shortened: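 Using yeast strain wt1, compound-induced growth inhibition was determined against vehicle-treated cultures.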

[3] = NCI Yeast Anticancer Drug Screen. Data for the rad50EPP+ strain (AID 151);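 note: 0% = growth of vehicle-treated control cultures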; conditions: S. cerevisiae rad50 mutant strain, stronger effect = higher value
Procedure, shortened: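 In this screen, rad50EPP+ yeast were exposed to compounds. Growth inhibition was scored against vehicle-treated controls.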

[4] = NCI Yeast Anticancer Drug Screen. Data for the mgt1 strain (AID 153); conditions: S. cerevisiae mgt1 mutant growth inhibition, stronger effect = higher value
Procedure, shortened: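 mgt1 strain exposed; growth vs vehicle control recorded as inhibition.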

[5] = NCI Yeast Anticancer Drug Screen. Data for the rad50 strain (AID 155);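 note: 0% = growth of vehicle-only cultures of the same strain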; conditions: S. cerevisiae rad50 strain growth inhibition, stronger effect = higher value
Procedure, shortened: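 Relative growth inhibition (compound vs vehicle) was measured in yeast with a defined repair-gene alteration.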

[6] = NCI Yeast Anticancer Drug Screen. Data for the mec2-1 strain (AID 157); conditions: S. cerevisiae mec2-1 strain, stronger effect = higher value
Procedure, shortened: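 Vehicle-treated cultures served as reference for growth inhibition of compound-exposed mec2-1 yeast.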

[7] = NCI Yeast Anticancer Drug Screen. Data for the rad14 strain (AID 159);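 note: 0% = growth of vehicle-treated control cultures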; conditions: S. cerevisiae rad14 strain growth inhibition, stronger effect = higher value
Procedure, shortened: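 Screen for anticancer potential: a yeast strain altered in DNA damage repair is grown with compound, and reduced growth is quantified against vehicle controls.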

[8] = NCI Yeast Anticancer Drug Screen. Data for the sgs1 mgt1 strain (AID 161);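 note: 0% = growth of cultures given vehicle only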; conditions: S. cerevisiae sgs1 mgt1 strain, stronger effect = higher value
Procedure, shortened: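 Mutant yeast exposed to compound; growth scored against vehicle-only wells.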

[9] = NCI Yeast Anticancer Drug Screen. Data for the CLN2oe strain (AID 163);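 note: 0% = growth of vehicle-only control cultures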; conditions: S. cerevisiae CLN2oe strain, stronger effect = higher value
Procedure, shortened: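 Inhibition relative to vehicle-treated yeast is reported. Cells: strain with genetic alteration in cell-cycle control, grown with compound.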

[10] = NCI Yeast Anticancer Drug Screen. Data for the cln2 rad14 strain (AID 165);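 note: 0% = growth equal to vehicle treated cultures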; conditions: S. cerevisiae cln2 rad14 strain, stronger effect = higher value
Procedure, shortened: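 Each compound was tested on cln2 rad14 yeast. Inhibition of growth was calculated against vehicle-exposed controls.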

[11] = NCI Yeast Anticancer Drug Screen. Data for the bub3 strain (AID 167); conditions: S. cerevisiae bub3 mutant strain, stronger effect = higher value
Procedure, shortened: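 Screening used yeast with an engineered genetic alteration affecting cell cycle control. Compound-exposed cultures were compared with vehicle cultures, and reduced growth was taken as inhibition.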

[12] = NCI Yeast Anticancer Drug Screen. Data for the wt2 strain (AID 169);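 note: 0% = growth of vehicle-treated yeast cultures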; conditions: S. cerevisiae wt2 strain growth inhibition, stronger effect = higher value
Procedure, shortened: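 Inhibition of yeast growth was determined after compound treatment, normalised to controls receiving only vehicle.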

[13] = NCI Yeast Anticancer Drug Screen. Data for the mlh1 strain (AID 171);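 note: 0% = growth of vehicle-treated control cultures of the same strain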; conditions: S. cerevisiae mlh1 strain growth inhibition, stronger effect = higher value
Procedure, shortened: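 Vehicle-normalised growth inhibition of a repair- or checkpoint-altered yeast strain following compound treatment.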

[14] = NCI Yeast Anticancer Drug Screen. Data for the sgs1 strain (AID 173);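 note: 0% = growth of vehicle-only control cultures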; conditions: S. cerevisiae sgs1 mutant, stronger effect = higher value
Procedure, shortened: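 Screen format: yeast with repair or checkpoint alterations, compound exposure, growth read relative to vehicle.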

[15] = NCI Yeast Anticancer Drug Screen. Data for the mlh1 rad18 strain (AID 175); conditions: S. cerevisiae mlh1 rad18 strain growth inhibition, stronger effect = higher value
Procedure, shortened: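 Vehicle-treated cultures served as the reference for growth inhibition in a yeast strain carrying DNA damage repair alterations exposed to each compound.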

[16] = NCI Yeast Anticancer Drug Screen. Data for the rad18 strain (AID 177); conditions: S. cerevisiae rad18 mutant growth inhibition, stronger effect = higher value
Procedure, shortened: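 Test articles were incubated with altered yeast defective in DNA damage repair. Results are given as inhibition of growth versus vehicle.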

[17] = at 5.0 µM (retest, dose inferred, filed as 0.5)
[18] = at 50.0 µM (retest, dose inferred, filed as 5.0)

Measured: growth inhibition

CC(C)[Si]1(C(C)C)OCC2OC(n3cnc4c(N)ncnc43)C(N)C2O[Si](C(C)C)(C(C)C)O1 (stereo unspecified)
active: [1]; at 33.0 µM 98% | [1]; at 100.0 µM 98% | [2]; at 33.0 µM 98% | [2]; at 100.0 µM 98% | [3]; at 100.0 µM 89% | [4]; at 33.0 µM 98% | [4]; at 100.0 µM 98% | [5]; at 33.0 µM 98% | [5]; [18] 98% | [5]; at 50.0 µM 89.8% | [5]; at 100.0 µM 98% | [6]; at 33.0 µM 98% | [6]; [18] 99% | [6]; at 50.0 µM 90.4% | [6]; at 100.0 µM 98% | [7]; at 33.0 µM 98% | [7]; at 100.0 µM 98% | [8]; [18] 99% | [8]; at 50.0 µM 88.8% | [9]; at 33.0 µM 97% | [9]; at 100.0 µM 98% | [10]; [18] 99% | [10]; at 50.0 µM 89.3% | [11]; at 33.0 µM 97% | [11]; [18] 99% | [11]; at 50.0 µM 86.5% | [11]; at 100.0 µM 98% | [12]; at 11.0 µM 93% | [12]; at 33.0 µM 98% | [12]; at 100.0 µM 97% | [13]; at 33.0 µM 97% | [13]; at 100.0 µM 98% | [14]; at 33.0 µM 97% | [14]; at 100.0 µM 98% | [15]; [18] 99% | [15]; at 50.0 µM 87.4% | [16]; at 33.0 µM 97% | [16]; at 100.0 µM 97%
inactive: [1]; at 1.2 µM 3% | [1]; at 3.7 µM 9% | [1]; at 11.0 µM 32% | [2]; at 1.2 µM 5% | [2]; at 3.7 µM 11% | [2]; at 11.0 µM 34% | [3]; at 1.2 µM 10% | [3]; at 3.7 µM 20% | [3]; at 11.0 µM 15% | [3]; at 33.0 µM 24% | [4]; at 1.2 µM 19% | [4]; at 3.7 µM 16% | [4]; at 11.0 µM 20% | [5]; at 1.2 µM 7% | [5]; at 3.7 µM 10% | [5]; [17] 38% | [5]; at 11.0 µM 41% | [6]; at 1.2 µM 19% | [6]; at 3.7 µM -5% | [6]; [17] 14% | [6]; at 11.0 µM 14% | [7]; at 1.2 µM -1% | [7]; at 3.7 µM 1% | [7]; at 11.0 µM 13% | [8]; [17] 7% | [9]; at 1.2 µM 14% | [9]; at 3.7 µM 2% | [9]; at 11.0 µM 5% | [10]; [17] 18% | [11]; at 1.2 µM -3% | [11]; at 3.7 µM -10% | [11]; [17] -26% | [11]; at 11.0 µM 9% | [12]; at 1.2 µM -50% | [12]; at 3.7 µM -34% | [13]; at 1.2 µM 3% | [13]; at 3.7 µM 14% | [13]; at 11.0 µM 32% | [14]; at 1.2 µM 6% | [14]; at 3.7 µM 5% | [14]; at 11.0 µM 19% | [15]; [17] 47% | [16]; at 1.2 µM -8% | [16]; at 3.7 µM 2% | [16]; at 11.0 µM 22%

CC1=CN2C(c3ccccc3)=NON(c3ccc(C)cn3)C2C=C1 (stereo unspecified)
inactive: [1]; at 1.2 µM 2% | [1]; at 3.7 µM 4% | [1]; at 11.0 µM -3% | [1]; at 33.0 µM 1% | [1]; at 100.0 µM -7% | [2]; at 1.2 µM -3% | [2]; at 3.7 µM -3% | [2]; at 11.0 µM -3% | [2]; at 33.0 µM -3% | [2]; at 100.0 µM -5% | [3]; at 1.2 µM 6% | [3]; at 3.7 µM 1% | [3]; at 11.0 µM 0% | [3]; at 33.0 µM -2% | [3]; at 100.0 µM -11% | [4]; at 1.2 µM -2% | [4]; at 3.7 µM 0% | [4]; at 11.0 µM -2% | [4]; at 33.0 µM -1% | [4]; at 100.0 µM -3% | [5]; at 1.2 µM 6% | [5]; at 3.7 µM 2% | [5]; [17] -5% | [5]; at 11.0 µM -6% | [5]; at 33.0 µM 1% | [5]; [18] 12% | [5]; at 50.0 µM -4.35% | [5]; at 100.0 µM -11% | [6]; at 1.2 µM -3% | [6]; at 3.7 µM -2% | [6]; [17] -24% | [6]; at 11.0 µM -3% | [6]; at 33.0 µM -2% | [6]; [18] -21% | [6]; at 50.0 µM 19.8% | [6]; at 100.0 µM -4% | [7]; at 1.2 µM 4% | [7]; at 3.7 µM 0% | [7]; at 11.0 µM -4% | [7]; at 33.0 µM -2% | [7]; at 100.0 µM -9% | [8]; [17] -15% | [8]; [18] 20% | [8]; at 50.0 µM 18% | [9]; at 1.2 µM 2% | [9]; at 3.7 µM -2% | [9]; at 11.0 µM -4% | [9]; at 33.0 µM -2% | [9]; at 100.0 µM -7% | [10]; [17] -23% | [10]; [18] -17% | [10]; at 50.0 µM -12.7% | [11]; at 1.2 µM -2% | [11]; at 3.7 µM -2% | [11]; [17] -25% | [11]; at 11.0 µM -6% | [11]; at 33.0 µM -4% | [11]; [18] 10% | [11]; at 50.0 µM 46% | [11]; at 100.0 µM -4% | [12]; at 1.2 µM -7% | [12]; at 3.7 µM -7% | [12]; at 11.0 µM -10% | [12]; at 33.0 µM -13% | [12]; at 100.0 µM -7% | [13]; at 1.2 µM 0% | [13]; at 3.7 µM -2% | [13]; at 11.0 µM -3% | [13]; at 33.0 µM -1% | [13]; at 100.0 µM -4% | [14]; at 1.2 µM -23% | [14]; at 3.7 µM -16% | [14]; at 11.0 µM -2% | [14]; at 33.0 µM -7% | [14]; at 100.0 µM 2% | [15]; [17] -15% | [15]; [18] 50% | [15]; at 50.0 µM 1.65% | [16]; at 1.2 µM 3% | [16]; at 3.7 µM 3% | [16]; at 11.0 µM -1% | [16]; at 33.0 µM 1% | [16]; at 100.0 µM -7%
